# Inconclusive results are not listed. Entries that show only a call come without a potency. Calls of active or inactive are those of the source. Calls come from the whole dose curve; as a rule, active = well fitted activation curve with a large enough effect in the repeat runs; inconclusive = weak or mixed curves; inactive = flat fitted curve, though single readings scatter.
# Assay: A CellTox Green Cytotoxicity Assay to monitor cytotoxicity in HepG2 cells - 16 hour (AID 1224876); note: nearly all actives have a fitted effect of over 45% in size
# Conditions: CellTox Green fluorescence; series mostly up to 76.8 µM
# Text: National Center for Advancing Translational Sciences [NCATS]
# NIH Chemical Genomics Center [NCGC]
# U.S. Environmental Protection Agency [EPA]
# National Institutes of Environmental Health Sciences [NIEHS]
# National Toxicology Program [NTP]
# Cell-based models are critical for drug discovery. Determining the natural cytotoxic effects resulting from test compounds is an essential research activity. A CellTox Green Cytotoxicity Assay to monitor cytotoxicity in real time of continues cell culture during 40 hours of the compound treatment was used to screen Tox21 10K library compounds in HepG2 cells. CellTox Green Cytotoxicity Assay is a nonlytic, homogeneous, biofluorescent method to measure cytotoxicity in cell culture after experimental manipulation. The assay system uses a proprietary asymmetric cyanine dye that is excluded from viable cells but preferentially stains the dead cell's DNA. […] Viable cells produce no appreciable increases in fluorescence. Therefore, the fluorescence signal produced by the binding interaction with dead cell DNA is proportional to cytotoxicity.
# The mixture of HepG2 cell suspension and reagents were dispensed at 600cells/6 ul/well in 1536-well tissue culture treated black solid bottom plates using a Multidrop dispenser. After the assay plates were incubated at a 37 C/5% CO2 incubator for 5 hours, 23 nL of compounds dissolved in DMSO, positive and negative controls was transferred to the assay plate by a pintool work station. The plates were incubated at 37 C for 40 hours. The fluorescence intensity were measured at 0h, 8h, 16h, 24h, 32h and 40h time points using ViewLux plate reader during compound treatment.
# Potency is the fitted concentration of half-maximal effect.
row,SMILES,Potency
1,c1ccc(-c2nc3ccccc3[nH]2)cc1,inactive
2,C=C1C(CCl)(CCl)C2(Cl)C(Cl)C(Cl)C1(Cl)C2(Cl)Cl (stereo not given),inactive
3,Cn1ccnc1,inactive
4,ClC(c1ccccc1)(c1ccccc1)c1ccccc1,inactive
5,CC1=C(/C=C/C(C)=C/C=C/C(C)=C\C(=O)O)C(C)(C)CCC1,inactive
6,COC(=O)c1ccc([N+](=O)[O-])cc1,inactive
7,O=C(Nc1ccccc1)c1cc(Cl)ccc1O,inactive
8,Cc1ccc(S(=O)(=O)C(I)I)cc1,54.9 µM (active)
9,Cc1c(Cl)c(=O)oc2cc(O)ccc12,inactive
10,Oc1cccc2c(O)cccc12,inactive
11,CCOC=C(C(=O)OCC)C(=O)OCC,inactive
12,NCc1cccc(C2CCN(C(=O)c3ccc(C#Cc4ccccc4F)o3)CC2)c1,38.9 µM (active)
13,Cc1ccc(N=Nc2c(O)ccc3ccccc23)c(C)c1,inactive
14,CSc1nnc(C(C)(C)C)c(=O)[nH]1,inactive
15,c1ccc2c(c1)-c1ccc3ccc4cccc5cc-2c1c3c45,inactive
16,Nc1c(Br)cc([N+](=O)[O-])cc1Br,inactive
17,CC(=O)CC(N)=O,inactive
18,CCCC(C)C=O (stereo not given),inactive
19,O=C1CCCCCCCCCCCCCC1,inactive
20,c1ccc2occc2c1,inactive

row,SMILES,Potency
1,CN1CC[C@H](c2c(O)cc(O)c3c(=O)cc(-c4ccccc4Cl)oc23)[C@H](O)C1,inactive
2,COc1ccc(OC)c(N=Nc2c(O)ccc3ccccc23)c1,inactive
3,Nc1ccc(Oc2cccc(Oc3ccc(N)cc3)c2)cc1,inactive
4,CC(=O)[C@]1(O)Cc2c(O)c3c(c(O)c2[C@@H](O[C@H]2C[C@H](N)[C@H](O)[C@H](C)O2)C1)C(=O)c1ccccc1C3=O,21.3 µM (active)
5,CC(CC(C)(C)C)CC(C)(C)CC(C)(C)C (stereo not given),inactive
6,O=C(c1ccccc1)c1ccc(Cl)cc1,inactive
7,CCCCCCCCCCCC(=O)Cl,inactive
8,CCn1c2ccccc2c2ccccc21,inactive
9,[Cl][Eu]([Cl])[Cl],inactive
10,CCN(CCC#N)c1ccc(N=Nc2ccc([N+](=O)[O-])cc2)cc1,inactive
11,CC1(C)[C@H](C(=O)OCc2cccc(Oc3ccccc3)c2)[C@@H]1C=C(Cl)Cl,inactive
12,C1=CCCC1,inactive
13,Brc1cc(Br)cc(Br)c1,inactive
14,O=C(NCc1ncc(C(F)(F)F)cc1Cl)c1c(Cl)cccc1Cl,inactive
15,CC(C)(c1ccc(Oc2ccc(N)cc2)cc1)c1ccc(Oc2ccc(N)cc2)cc1,inactive
16,O=C(Nc1ccc([N+](=O)[O-])cc1)Nc1ccc([N+](=O)[O-])cc1 (tested in a mixture with another compound),inactive
17,CC/C(=C(/c1ccc(O)cc1)c1ccc(OCCN(C)C)cc1)c1ccccc1,25.7 µM (active)
18,CN1CCN(c2ccccc2/C=C2\SCCN(c3ccc(Cl)c(Cl)c3)C2=O)CC1,49 µM (active)
19,Cc1cc(Br)ccc1NC(=O)CCl,inactive
20,C=C1CC[C@H]2O[C@]2(C)CC[C@@H]2[C@@H]1CC2(C)C,inactive
